The nature of assay [1]: Viability qHTS for spleen associated tyrosine kinase inhibitor (SYKi) naive MV4-11 cells (AID 1963823). Note: nearly all actives have a fitted effect of over 40% in size. In short, it runs like this: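 In this viability screen, compounds acted on SYK inhibitor naive MV4-11 cells for three days (72 hr, 37 C). Remaining viable cells were measured by CellTiter-Glo luminescence following a 10 min room-temperature development.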
(In qHTS, concentration-response curves come from the screen itself.)

A short description of assay [2]: Viability qHTS for spleen associated tyrosine kinase inhibitor (SYKi) drug resistant MV4-11 cells (AID 1963824). Note: nearly all actives have a fitted effect of over 35% in size. An outline of the steps: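 CellTiter-Glo luminescence, read 10 min after reagent addition, reports viability after a 72 hr compound exposure. Cells are an MV4-11 line made resistant to SYK inhibition, seeded at 500 per well onto compound-containing plates.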

A short description of assay [3]: Quantitative highthroughput screen to assess conditional lethalithy of NOMO1 cells grown in RPMI1640 with untreated serum (RPMI+s) (AID 1963876).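 For Viability: 100% = DMSO wells and 0% = empty wells without cells.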 Note: nearly all actives have a fitted effect of over 35% in size. In short, it runs like this:
(§1)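 Each medium arm—HPLM with 10% dialyzed FBS, or RPMI1640 with 5 mM glucose and 10% untreated or dialyzed FBS—was screened against an 11-point, 3-fold compound titration for 48 h at 37 °C, with CellTiter-Glo luminescence as endpoint.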

Assay [4] is described as follows: Quantitative highthroughput screen to assess conditional lethalithy of NOMO1 cells grown in RPMI1640 with dialyzed fetal bovine serum (RPMI+ds) (AID 1963877).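 For Viability: series mostly up to about 46 µM; 100% = DMSO control wells and 0% = empty wells.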 Note: nearly all actives have a fitted effect of over 30% in size. In short, it runs like this: as §1
Assay [5] is described as follows: Quantitative highthroughput screen to assess conditional lethalithy of NOMO1 cells grown in Human Plasma-Like Medium with dialyzed fetal bovine serum (HPLM+ds) (AID 1963878).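 For Viability: 100% = DMSO wells and 0% = empty wells on each plate.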 Note: nearly all actives have a fitted effect of over 35% in size. An outline of the steps:
as §1

The nature of assay [6]: Quantitative highthroughput screen to assess conditional lethalithy of P12 Ichikawa cells grown in Human Plasma-Like Medium with dialyzed fetal bovine serum (HPLM+ds) (AID 1963879). For Viability: series mostly up to about 46 µM. Note: nearly all actives have a fitted effect of over 35% in size. The note with it: Potency: viability. In short, it runs like this: as §1
The nature of assay [7]: Quantitative highthroughput screen to assess conditional lethalithy of P12 Ichikawa cells grown in RPMI1640 with dialyzed fetal bovine serum (RPMI+ds) (AID 1963880).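 For Viability: 100% = DMSO wells and 0% = empty wells on each plate.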 Note: nearly all actives have a fitted effect of over 35% in size. The note with it: Potency: P12-Ichikawa viability. In short, it runs like this:
as §1

Assay [8] can be described thus: Quantitative highthroughput screen to assess conditional lethalithy of P12 Ichikawa cells grown in RPMI1640 with untreated serum (RPMI+s) (AID 1963881).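 For Viability: series mostly up to about 46 µM; 100% = DMSO wells and 0% = empty wells without cells.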 Note: nearly all actives have a fitted effect of over 35% in size. The note with it: Potency: viability. In short, it runs like this: as §1
Assay [9] is described as follows: Quantitative highthroughput screen to assess conditional lethalithy of SEM cells grown in Human Plasma-Like Medium with dialyzed fetal bovine serum (HPLM+ds) (AID 1963882). For Viability: series mostly up to about 46 µM. Note: nearly all actives have a fitted effect of over 35% in size. In short, it runs like this: as §1
Assay [10] in a line: Quantitative highthroughput screen to assess conditional lethalithy of SEM cells grown in RPMI1640 with unreated serum (RPMI+s) (AID 1963883).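 For Viability: 100% = DMSO wells and 0% = empty wells without cells.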 Note: nearly all actives have a fitted effect of over 35% in size. In short, it runs like this: as §1
Assay [11] is described as follows: Quantitative highthroughput screen to assess conditional lethalithy of SEM cells grown in RPMI1640 with dialyzed fetal bovine serum (RPMI+ds) (AID 1963884).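 For Viability: series mostly up to about 46 µM; 100% = DMSO control wells and 0% = empty wells without cells.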 Note: nearly all actives have a fitted effect of over 35% in size. An outline of the steps:
as §1

A short description of assay [12]: Cellular viability qHTS for adrenocortical cancer (ACC) cell line SW-13 (AID 1963989).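 For activity (max response): cells grown in serum-free medium with ITS supplement; % is set by controls: 0 for no effect and ±100 for the full control effect.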 Note: nearly all actives have a fitted effect of over 65% in size. Conditions: SW-13 ACC cells viability, CellTiter-Glo, 48 h; activity (max response): active compounds read low. An outline of the steps:
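SW-13 cells in ITS-supplemented serum-free DMEM were plated overnight, then exposed for 48 h at 37C to compound titrations (up to 46 uM final). Viability was read by CellTiter-Glo luminescence; four-parameter logistic fits gave IC50 and efficacy.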

Assay [13] is described as follows: Cellular viability qHTS for adrenocortical cancer (ACC) cell line NCI-H295R (AID 1963990). Note: nearly all actives have a fitted effect of over 60% in size. An outline of the steps:
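Luminescent ATP read-out (CellTiter-Glo, 20 min RT) after 48 h drug exposure of NCI-H295R cells; a titration up to 46 uM final. Data normalized to doxorubicin (100% inhibition) and DMSO (0%); 4-parameter fit gives IC50, max response.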

For 4 compounds, Potency and activity (max response) results are on record in PubChem BioAssay (NCATS).

Molecules are shown by their SMILES. Several values for one entry are separate records, joined by “and”; a condition that tells them apart may be missing. Equal entries are not always repeated. Inconclusive results are not listed. Values without a mark were called inactive. Activity calls are given as the source filed them. Calls come from the whole dose curve; as a rule, active = well fitted curve in the direction sought with a large enough effect; inconclusive = small, poorly fitted or top-dose-only effect, or another doubt; inactive = no such curve, though single readings can be large; an effect the other way counts as inactive or inconclusive.
Potency is the fitted concentration of half-maximal effect.

As to `O=C(NCc1ccccc1)c1csc(Nc2ccncn2)n1`, the Potency was 4680 nM (active) in assay [1]; 4.17 µM (active) and 20.6 µM (active) in [2]; 3320 nM (active) in [3]; 3720 nM (active) in assay [4]; 2350 nM (active) in assay [5]; 6620 nM (active) in assay [6]. The Potency is 3720 nM (active) in [7]; 3320 nM (active) in [8]; 1660 nM (active) in assay [9]; 833 nM (active) in [10]; 1660 nM (active) in assay [11]; 25100 nM (active) in assay [12]. Besides, in assay [13], the Potency is 31600 nM (active).

Turning to `O=S(=O)(O)CCSSCCS(=O)(=O)O`, the Potency entry in [1], in [2], in assay [3], in assay [4], in assay [5] and in assay [6] was “inactive” each time. For the same compound, the Potency result in assay [7], in assay [8], in [9], in assay [10], in [11] and in assay [13] was “inactive” in each case. For the same compound, the activity (max response) in assay [12] was 0.678%.

`Cc1cc(Nc2ncnc3ccc(-c4ccc(CNCCS(C)(=O)=O)o4)cc23)ccc1Oc1ccn2ncnc2c1`: the Potency in assay [1] was 11800 nM (active); in [2] it was 11.6 µM (active) and 18.6 µM (active); in assay [3], 935 nM (active); in assay [4] it was 1180 nM (active); in assay [5], 209 nM (active); in assay [6], 209 nM (active). For the same compound, the Potency in assay [7] is 743 nM (active); in [8], 1180 nM (active); in assay [9], 590 nM (active); in assay [10], 93.5 nM (active); in [11], 332 nM (active). Moreover, the Potency result in assay [13] was “inactive”.

Regarding `Cn1cc(CNCC2CCN(c3ncc(C(=O)NO)cn3)CC2)c2ccccc21`, the Potency in [1] is 66.1 nM (active); in assay [2] it was 16.6 nM (active); in [3], 372 nM (active); in [4], 332 nM (active); in [5], 296 nM (active); in assay [6], 264 nM (active). The Potency in assay [7] was 372 nM (active); in [8] it was 235 nM (active); in [9], 132 nM (active); in assay [10], 148 nM (active); in assay [11] it was 132 nM (active); in [12], 1260 nM (active). The Potency in [13] is 794 nM (active).
